In PMC4336329 (PLoS ONE, 2015):
Screen size: about 310,000 compounds; about 14,000 (4.5%) showed an effect of 50% or more. Effects have a minus sign here. For the sample, strong results were picked, then their nearest neighbours and some compounds at random.

target: human ether-à-go-go-related gene (hERG) potassium channel (human, UniProt Q12809); assay: primary screen, population patch clamp on CHO cells stably expressing hERG; higher = less effect of the substance
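Also: peak tail current of the secondary pulse compared with the same well before compound.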

human ether-à-go-go-related gene (hERG) potassium channel, sequence (Q12809 whole entry, looked up): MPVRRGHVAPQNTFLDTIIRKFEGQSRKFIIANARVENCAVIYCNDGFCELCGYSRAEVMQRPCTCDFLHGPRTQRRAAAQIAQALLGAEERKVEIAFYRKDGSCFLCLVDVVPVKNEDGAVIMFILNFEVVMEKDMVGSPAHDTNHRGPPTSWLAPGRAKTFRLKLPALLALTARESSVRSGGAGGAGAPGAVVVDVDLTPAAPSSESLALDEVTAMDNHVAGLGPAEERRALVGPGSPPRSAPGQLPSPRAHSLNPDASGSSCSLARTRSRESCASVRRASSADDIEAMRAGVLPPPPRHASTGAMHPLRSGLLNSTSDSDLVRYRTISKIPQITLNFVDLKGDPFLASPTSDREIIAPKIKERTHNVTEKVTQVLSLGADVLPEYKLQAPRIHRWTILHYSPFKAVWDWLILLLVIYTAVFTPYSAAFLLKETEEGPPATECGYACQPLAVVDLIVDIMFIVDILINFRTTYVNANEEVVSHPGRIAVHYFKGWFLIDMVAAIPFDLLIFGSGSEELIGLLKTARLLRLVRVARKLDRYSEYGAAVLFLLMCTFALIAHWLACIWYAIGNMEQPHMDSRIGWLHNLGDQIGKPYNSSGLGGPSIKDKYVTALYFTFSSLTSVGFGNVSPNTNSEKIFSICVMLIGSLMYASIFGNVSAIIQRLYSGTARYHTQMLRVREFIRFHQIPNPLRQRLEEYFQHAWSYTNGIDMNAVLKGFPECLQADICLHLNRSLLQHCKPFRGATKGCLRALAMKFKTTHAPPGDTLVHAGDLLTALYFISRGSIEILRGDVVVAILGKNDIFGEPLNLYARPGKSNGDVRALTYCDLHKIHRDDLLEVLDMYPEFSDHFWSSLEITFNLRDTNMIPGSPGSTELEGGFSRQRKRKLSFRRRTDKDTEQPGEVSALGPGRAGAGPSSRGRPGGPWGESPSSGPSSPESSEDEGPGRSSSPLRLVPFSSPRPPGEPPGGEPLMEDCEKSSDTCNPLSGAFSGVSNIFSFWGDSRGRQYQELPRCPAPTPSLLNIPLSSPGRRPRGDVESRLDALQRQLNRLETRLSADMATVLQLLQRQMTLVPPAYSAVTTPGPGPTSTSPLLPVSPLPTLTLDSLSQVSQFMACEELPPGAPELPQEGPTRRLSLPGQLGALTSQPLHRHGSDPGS

Point of comparison: `Cn1c(SCC(=O)N2CCOCC2)nnc1-c1ccncc1`, “hERG current change (%, negative = inhibition) at 10uM” value 16.3%. Against it:
- COCCN1CCN(C(=O)C2CCC(=O)N(CCc3ccccc3)C2)CC1 (stereo not drawn) — lower, 5.79%
- CN(Cc1ccccc1)C(=O)c1nc[nH]c1C(=O)N1CCN(C(=O)OC(C)(C)C)CC1 — lower, 11.2%
- CN(C)CCN(C(=O)COc1ccc(Cl)cc1)c1nc2cc3c(cc2s1)OCO3 — lower, -5.52%
- CN(C)CCN(C(=O)CCS(=O)(=O)c1ccccc1)c1nc2cc3c(cc2s1)OCO3.Cl — lower, 7.43%
- CN(C)CCCN(C(=O)COc1ccc(Cl)cc1)c1nc2cc3c(cc2s1)OCO3.Cl — lower, -59.7%
- CN(C)CCCN(C(=O)COc1ccc(Cl)cc1)c1nc2cc3c(cc2s1)OCCO3.Cl — lower, -55%
- CCN(CC)CCN(C(=O)CCS(=O)(=O)c1ccccc1)c1nc2cc3c(cc2s1)OCO3.Cl — lower, -20.6%
- CN(C)CCCN(C(=O)COc1ccccc1)c1nc2cc3c(cc2s1)OCCO3 — lower, -45%
- CN(C)CCCN(C(=O)CCS(=O)(=O)c1ccccc1)c1nc2cc3c(cc2s1)OCO3.Cl — lower, -60%
- CN(C)CCCN(C(=O)COc1ccccc1)c1nc2cc3c(cc2s1)OCO3.Cl — lower, -65.4%
- Clc1ccc(CN(CC2CCCO2)C(c2cccs2)c2nnnn2C2CCCC2)cc1 (stereo not drawn) — lower, 3.97%
- O=C(/C=C/c1cccs1)Nc1nccs1 — lower, 15.8%
- O=S(=O)(c1ccc(Oc2ccc(Cl)cc2)c(S(=O)(=O)N2CCCCC2)c1)N1CCCCC1 — lower, -10.1%
- COC(=O)c1ccc(-c2ccco2)n1Cc1ccccc1Cl — lower, -1.48%
- CC(Oc1ccc2oc(-c3ccccc3)c(C(=O)O)c2c1)C(=O)O (stereo not drawn) — lower, 14.7%
- Cn1c(NCc2cccs2)nc2ccccc21 — lower, -11.1%
- Cc1cc(C(=O)CSc2nc(N)cc(=O)[nH]2)c(C)n1-c1ccc(OC(F)F)cc1 — lower, -1.41%
- Cc1cc(C(=O)CSc2cccc[n+]2[O-])c(C)n1-c1ccccc1 — lower, 13.9%
- Cc1cc(C(=O)CSc2cccc[n+]2[O-])c(C)n1-c1ccc(Br)cc1 — lower, -68.6%
- COC(=O)c1ccc(-n2c(C)cc(C(=O)CSc3cccc[n+]3[O-])c2C)cc1 — higher, 21.2%
- Cc1cc(C(=O)CSc2cccc[n+]2[O-])c(C)n1-c1ccc(OC(F)F)cc1 — lower, -61.9%
- Cc1cc(C(=O)CC#N)c(C)n1-c1ccc(OC(F)F)cc1 — lower, -21.5%
- Cc1nc(Nc2ccccc2C(F)(F)F)sc1C(=O)N(C)C — higher, 21.7%
- COC(=O)C(c1cc(OC)c(O)c(OC)c1)(N1CCNC(C)C1)C(F)(F)F (stereo not drawn) — lower, -9.77%
- Cn1c(SCC(=O)N2CCN(c3ccccc3)CC2)nnc1-c1c[nH]c2ccccc12 — lower, -50.5%
- Cn1c(SCC(=O)N2CCN(c3ccccc3)CC2)nnc1-c1ccncc1 — lower, -19.5%
- Cn1c(SCC(=O)N2CCCc3ccccc32)nnc1-c1c[nH]c2ccccc12 — lower, -10.2%
- Cn1c(SCC(=O)N2CCN(c3cccc(Cl)c3)CC2)nnc1-c1ccncc1 — lower, -55.9%
- Cn1c(SCC(=O)N2CCN(c3ccccc3)CC2)nnc1-c1ccccc1 — lower, -11.2%
- CCn1c(SCC(=O)N2CCN(c3ccccc3)CC2)nnc1-c1c[nH]c2ccccc12 — lower, -53.6%
- CCn1c(SCC(=O)N2CCc3ccccc32)nnc1-c1c[nH]c2ccccc12 — lower, 11.8%
- CCOC(=O)CSc1nnc(-c2c[nH]c3ccccc23)n1CC — lower, -10.3%
- COc1cccc(N2CCN(C(c3ccccn3)c3nnnn3C(C)(C)C)CC2)c1 (stereo not drawn) — lower, 1.38%
- O=C(c1ccccc1)N(Cc1cccc(Br)c1)C1CCS(=O)(=O)C1 (stereo not drawn) — lower, -7.59%
- CCCCC1(C(=O)OC)NC(c2ccc(O)cc2)C2C(=O)N(c3ccccc3)C(=O)C21 (stereo not drawn) — lower, 2.03%
- Cc1ccc(-c2nnc(SCC#CCOC(=O)c3ccco3)o2)cc1 — lower, -6.36%
- O=C(O)c1ccc(NC(CSCc2ccc(F)cc2)C(=O)O)c([N+](=O)[O-])c1 (stereo not drawn) — lower, 2.41%
- CCOc1ccc(C2c3[nH]c4ccccc4c3C[C@H]3C(=O)N(C4CCN(Cc5ccccc5)CC4)CC(=O)N23)cc1OC (stereo partly drawn) — lower, -5.25%
- C/C(CC(=O)Nc1ccc2c(c1)OCO2)=N\NC(=O)OC(C)(C)C — lower, -5.1%
- COC(=O)C1C(O)=C(C(C)=N)C(=O)CC1(C)C (stereo not drawn) — higher, 22.9%
- O=C(COC(=O)C1CC(=O)N(c2nc(-c3ccccc3)cs2)C1)c1ccccc1 (stereo not drawn) — higher, 26.9%
- C=C1CCN([C@H](C(=O)NCc2ccccc2)C(C)C)S(=O)(=O)c2ccccc21 — lower, 3.33%
- CCOC(=O)c1cc2ccccc2nc1C — lower, 5.32%
- CC(C)n1nc(C(=O)OCn2nnc3ccccc3c2=O)c2ccccc2c1=O — lower, 10.2%
- Br.CC(C)(C)c1ccc(C2=CSC3=NCCN23)cc1 — lower, -55.8%
- Br.C1=C(c2ccccc2)N2CCN=C2S1 — lower, -7.6%
- Br.Cc1ccc(C2=CSC3=NCCN23)cc1 — lower, -4.96%
- Br.Cc1ccc(C2=CSC3=NCCN23)c(C)c1 — lower, -26.8%
- Brc1ccc(C2=CSC3=NCCN23)cc1 — lower, -29.5%
- Br.CC(C)Cc1ccc(C2=CSC3=NCCN23)cc1 — lower, -70.5%
- Br.Clc1ccc(C2=CSC3=NCCN23)cc1Cl — lower, -48.2%
- Cl.Oc1ccc(C2=CSC3=NCCN23)cc1O — lower, -1.2%
- Br.CCc1ccc(C2=CSC3=NCCN23)cc1 — lower, -14.7%
- Br.CC(C)(C)c1cc(C2=CSC3=NCCN23)cc(C(C)(C)C)c1O — lower, -76.2%
- Clc1ccc(C2=CSC3=NCCN23)c(Cl)c1.[Br-] — lower, -59.4%
- Br.COc1ccc(C2=CSC3=NCCN23)cc1 — lower, -6.09%
